Measurements from PubChem BioAssay AID2174 (The Scripps Research Institute Molecular Screening Center, 2009).
Hit rate of the full screen: of about 320,000 compounds, about 500 (0.16%) were called active.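 The calls were made as follows: active = inhibition above the mean of all tested compounds plus 3 SD, set per campaign (cut at about 14% in these data); inactive = the rest.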 The full list was thinned out, with actives kept by preference.

target: Acyl-protein thioesterase 1 (Homo sapiens) (UniProt O75608); assay: inhibition of human lysophospholipase 1 – biochemical, fluorescence polarization, FP-Rh probe ABPP, counter-screen for PME1 inhibitor project, primary screen (AID 2174); details: recombinant LYPLA1, FP-Rh probe fluorescence polarization; at 5.9 µM; hits give high values;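 also: inhibitors block serine hydrolase probe labeling of LYPLA1 so polarization falls; 0% = enzyme with DMSO and 100% = wells lacking LYPLA1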
Sequence (O75608 whole entry, looked up): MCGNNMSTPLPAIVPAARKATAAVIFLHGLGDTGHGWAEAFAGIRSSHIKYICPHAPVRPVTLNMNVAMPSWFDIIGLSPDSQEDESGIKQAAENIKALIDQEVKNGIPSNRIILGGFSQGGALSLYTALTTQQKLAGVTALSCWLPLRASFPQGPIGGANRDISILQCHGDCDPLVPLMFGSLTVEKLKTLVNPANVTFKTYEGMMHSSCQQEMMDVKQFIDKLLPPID

Question: With `COc1ccc(/C=C2\CCCC3C2=NN(C(=O)c2scnc2C)C3c2ccc(OC)cc2)cc1` (stereo not drawn) as the molecule, how does the inhibition read?
Answer: Its inhibition is -3.35% (inactive).

Question: `Cc1ccc2c(c1)N(S(=O)(=O)c1cc(-c3cc(C)no3)ccc1C)CCO2` was tested. Which inhibition did it give?
Answer: Its inhibition is -4.6% (inactive).

Question: For `CSc1c(SCc2ccccc2)cnn(Cc2ccccc2)c1=O`, which inhibition is on record?
Answer: The inhibition was 15% (active).

Question: `C=CCNC(=O)c1sc(SC)cc1-c1ccc(Cl)cc1` was tested. Which inhibition did it give?
Answer: The inhibition was 21.3% (active).

Question: Which inhibition does the source give for `O=C(NCCc1ccccc1)C(=O)NCC1OCCN1S(=O)(=O)c1cccs1` (stereo not drawn) here?
Answer: Its inhibition is 2.86% (inactive).

Question: How did the inhibition turn out when `CC(C)c1ccc(S(=O)(=O)N2CCN(C(=O)CN3C(=O)NC(C)(c4ccccc4)C3=O)CC2)cc1` (stereo not drawn) was run?
Answer: The inhibition was 0.26% (inactive).

Question: With `O=C(NCc1ccccc1)[C@H]1C[C@@H]1[C@H](NP(=O)(c1ccccc1)c1ccccc1)c1ccccc1` as the molecule, how does the inhibition read?
Answer: Its inhibition is -4.27% (inactive).

Question: Which inhibition does the source give for `O=C(Nc1cccc(Cl)c1)c1cncn1-c1ccc(F)cc1` here?
Answer: Its inhibition is -4.38% (inactive).

Question: `O=C(O)CCS(=O)(=O)c1ccc(-c2ccccc2)cc1` was tested. Which inhibition did it give?
Answer: Its inhibition is -0.07% (inactive).

Question: How did the inhibition turn out when `CCOc1ccc(N(CC(=O)NCCc2ccc(OC)cc2)S(C)(=O)=O)cc1` was run?
Answer: The inhibition was 1.18% (inactive).

Question: With `CCCCCCCCCCCC(=O)O` as the molecule, how does the inhibition read?
Answer: The inhibition was 1.07% (inactive).

Question: How did the inhibition turn out when `CCn1c(SCc2ccccc2)nc2cc(OC)c(OC)cc2c1=O` was run?
Answer: The inhibition was -1.81% (inactive).

Question: For `O=C(CN1C(=O)CCC1=O)Nc1ccc(S(=O)(=O)N2CCOCC2)cc1`, which inhibition is on record?
Answer: The inhibition was -5.25% (inactive).

Question: For `O=C(CSc1ncnc2c1nnn2Cc1ccc(F)cc1)NC1CCCC1`, which inhibition is on record?
Answer: Its inhibition is 1.1% (inactive).

Question: Which inhibition does the source give for `CC(C)(C)c1ccc(CCC2OCC(CN3CCOCC3)O2)cc1` (stereo not drawn) here?
Answer: Its inhibition is -1.79% (inactive).

Question: For `O=C(NCc1ccccc1Cl)C1CCN(c2ncnc3c2nc2n3CCCCC2)CC1`, which inhibition is on record?
Answer: The inhibition was 3.58% (inactive).

Question: `O=[N+]([O-])c1ccc(N(CCO)Cc2ccccc2)c([N+](=O)[O-])c1` was tested. Which inhibition did it give?
Answer: The inhibition was -0.28% (inactive).

Question: With `COc1ccc2c(c1)OC(O)(C(F)(F)C(F)F)CC2=O` (stereo not drawn) as the molecule, how does the inhibition read?
Answer: Its inhibition is 0.29% (inactive).

Question: How did the inhibition turn out when `Cn1ccc(=NC=C(C#N)C#N)c2ccccc21` was run?
Answer: Its inhibition is -3.88% (inactive).

Question: How did the inhibition turn out when `CCCCn1c(N)c(N(CC(C)C)C(=O)C2CSC3(C)CCC(=O)N23)c(=O)[nH]c1=O` (stereo not drawn) was run?
Answer: The inhibition was -1.21% (inactive).

Question: How did the inhibition turn out when `Cc1nc(C(=O)N2CCCC(C(=O)c3ccc(Cl)cc3)C2)cs1` (stereo not drawn) was run?
Answer: The inhibition was -0.29% (inactive).

Question: How did the inhibition turn out when `CCOC(=O)c1nnn2c1nc(N1CCN(c3ccccc3)CC1)c1ccccc12` was run?
Answer: Its inhibition is -0.46% (inactive).

Question: For `Cc1c(Nc2nc3ccccc3nc2NS(=O)(=O)c2cccs2)c(=O)n(-c2ccccc2)n1C`, which inhibition is on record?
Answer: Its inhibition is -0.16% (inactive).

Question: How did the inhibition turn out when `CCn1cc(CN2CCC(C(=O)Nc3cccc(-c4cccc(Cl)c4)c3)CC2)c(C)n1` was run?
Answer: The inhibition was -1.53% (inactive).

Question: With `Cc1sc2ncn(CC(=O)NCCCC(=O)NCc3ccc(F)cc3)c(=O)c2c1C` as the molecule, how does the inhibition read?
Answer: Its inhibition is 3.83% (inactive).

Question: `O=c1[nH]n(-c2cccc(Cl)c2)c2ncccc12` was tested. Which inhibition did it give?
Answer: The inhibition was 29.8% (active).

Question: `Cc1cc(C)c(C#N)c(SCC(=O)NN2CC(=O)N(c3ccccc3F)CC2=O)n1` was tested. Which inhibition did it give?
Answer: Its inhibition is -0.67% (inactive).

Question: How did the inhibition turn out when `CCc1c(SCCC(=O)O)nc2ccccc2c1C` was run?
Answer: Its inhibition is 2.67% (inactive).
